Hits are enriched below; roughly 1.4% of the tested compounds scored in any of these assays.
MLL AF4-AF9 inh: MLL-AF4/AF9 protein interaction inhibition; P42568; AlphaScreen, biotin-AF4 peptide binding to FLAG-AF9; inhibition, % at 10 µM; hit rate 0.47% among 350,000; AID 651704;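 active means every replicate reaching a set inhibition limit, whatever the replicate mean, cut at about 25% in these data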
RAD52 inh: RAD52 (human) annealing inhibition; hit rate 0.46% among 360,000; recombinant RAD52 DNA annealing, FRET fluorescence; inhibition, % at 18.7 µM; AID 651710; P43351;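 active means every replicate showing at least 50% inhibition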
Target sequence (P43351 whole entry, looked up): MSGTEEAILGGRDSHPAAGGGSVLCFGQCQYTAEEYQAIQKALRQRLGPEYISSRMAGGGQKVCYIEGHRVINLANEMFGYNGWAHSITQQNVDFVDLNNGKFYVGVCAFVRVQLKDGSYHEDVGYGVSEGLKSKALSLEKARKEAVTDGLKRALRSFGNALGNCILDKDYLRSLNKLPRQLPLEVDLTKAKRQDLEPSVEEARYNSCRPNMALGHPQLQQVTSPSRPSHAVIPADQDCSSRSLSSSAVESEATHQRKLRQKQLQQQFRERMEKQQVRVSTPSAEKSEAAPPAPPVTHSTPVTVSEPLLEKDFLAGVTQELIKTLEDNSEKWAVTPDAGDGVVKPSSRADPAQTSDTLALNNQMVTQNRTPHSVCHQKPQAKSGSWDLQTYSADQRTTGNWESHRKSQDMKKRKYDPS
PGC1a acetyl inh: PGC1a acetylation modulation, inhibitor mode | inhibition, % at 15.6 µM | hit rate 0.17% among 350,000 | U2OS PGC1a acetylation, AlphaScreen anti-acetyl-lysine; with virally co-expressed GCN5 acetyltransferase;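 active means every replicate shows inhibition of at least 40%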
ERAP1 inh: inhibitors of human ERAP1 aminopeptidase; Q9NZ08; recombinant ERAP1, Leu-AMC fluorescence, 60 min; inhibition, % at 10.7 µM; hit rate 0.15% among 340,000;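 active means mean replicate inhibition of at least 30%, or all replicates individually reaching that 30% level; inactive means mean below 30% and not every replicate reaching it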
RAD54 inh: blocks human RAD54 Holliday junction branch migration | FAM/BHQ fluorescence | hit rate 0.14% among 360,000 | inhibition, % at 10.4 µM | AID 602329 | Q92698;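 active means mean normalized replicate activity at least 40 and at least half of replicates scoring 40 or more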;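 further: inhibitors cause a drop in the FAM fluorescence signal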
INS-1E GSIS act: GLuc luminescence reporter in INS-1E cells, primary screen for activators of glucose-dependent secretion of insulin; INS-1E GLuc reporter insulin secretion, 2-3 h; hit rate 0.61% among 370,000; activation, % at 16.6 µM;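 active means lowest replicate activation of at least 40%, so every replicate reaches that level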
Large screens that a line does not name were inactive.

CNC(=O)C[C@H]1CC[C@@H]2[C@@H](COc3ccc(NC(=O)c4ccc5c(c4)OCO5)cc3C(=O)N2C)O1	none (no result: MLL AF4-AF9 inh, RAD52 inh, ERAP1 inh)
C/C=C/c1ccccc1[C@H]1[C@@H](C#N)N(c2ncc(CC)s2)[C@@H]1CO	RAD52 inh 65 (no result: PGC1a acetyl inh, RAD54 inh)
CC(=O)N[C@H]1CC[C@@H](CCNC(=O)C2CCCC2)O[C@@H]1CO	none
C[C@@H]1CN(C)C(=O)Cc2cc(NS(C)(=O)=O)ccc2O[C@@H]1CN(C)C	none (no result: MLL AF4-AF9 inh, RAD52 inh, PGC1a acetyl inh, ERAP1 inh, RAD54 inh)
Cn1c(-c2ccccc2)cnc1NCc1ccccc1	none
Cc1[nH]c2c(ccc3cccnc32)c1C	none
CC1CCC(NC(=O)C2COc3ccccc3O2)CC1 (stereo not drawn)	INS-1E GSIS act 57 (no result: PGC1a acetyl inh, RAD54 inh)
COc1cccc(N2CCN(c3ncnc4c3[nH]c3ccc(F)cc34)CC2C)c1 (stereo not drawn)	PGC1a acetyl inh 77 (no result: MLL AF4-AF9 inh, RAD52 inh, ERAP1 inh, INS-1E GSIS act)
COc1cc2ccc(=O)oc2cc1O	ERAP1 inh 74
O=C(C[C@@H]1CC[C@H]2[C@@H](COC[C@H](O)CN2Cc2ccc(Oc3ccccc3)cc2)O1)Nc1nccs1	none
C[C@@H]1CN([C@H](C)CO)C(=O)Cc2cc(NS(=O)(=O)c3ccc(Cl)cc3)ccc2O[C@@H]1CN(C)C(=O)Nc1ccc2c(c1)OCO2	none (no result: MLL AF4-AF9 inh, RAD52 inh, ERAP1 inh, RAD54 inh)
CCOC(=O)c1c(-c2ccc(C)o2)csc1NC(=O)CSc1nnc(C)s1	none (no result: MLL AF4-AF9 inh, RAD52 inh, ERAP1 inh, INS-1E GSIS act)
COc1ccc2ccc(=O)oc2c1CC=C(C)C	INS-1E GSIS act 62
O=C(Nc1nc(-c2ccc(-c3ccccc3)cc2)cs1)C1=COCCO1	INS-1E GSIS act 84 (no result: MLL AF4-AF9 inh, RAD52 inh, PGC1a acetyl inh, ERAP1 inh, RAD54 inh)
C[C@@H]1CN([C@H](C)CO)C(=O)c2cc(C3=CCCCC3)cnc2O[C@H]1CN(C)C(=O)CN1CCOCC1	INS-1E GSIS act 170.6
COc1ccc(NC(=O)CN(C)C(=O)Cn2cnc3c2c(=O)n(C)c(=O)n3C)cc1	none (no result: PGC1a acetyl inh, RAD54 inh)
COc1ccc(C(=O)N/C(=C/c2cccs2)C(=O)NC(C)(C)C)cc1OC	PGC1a acetyl inh 67
CCSc1ccccc1C(=O)NCCCn1ccnc1	PGC1a acetyl inh 95 (no result: MLL AF4-AF9 inh, RAD52 inh, ERAP1 inh, INS-1E GSIS act)
CC(C)Cn1nc(NC(=O)c2ccco2)c2cc3ccccc3nc21	INS-1E GSIS act 74 (no result: PGC1a acetyl inh, RAD54 inh)
CCC(=O)N1CC2(CN(Cc3ccccc3Cl)C2)c2c([nH]c3cc(OC)ccc23)[C@@H]1CO	MLL AF4-AF9 inh 28.5 (no result: RAD54 inh)
COCC(=O)N1CC2(C1)[C@@H](c1ccccc1)[C@@H](CO)N2Cc1ccccc1OC	none (no result: RAD54 inh)
Cc1ccccc1S(=O)(=O)N1CCCCN2[C@@H](CO)[C@H](c3ccc(C#CCN(C)C)cc3)[C@@H]2C1	none (no result: RAD52 inh, ERAP1 inh)
COc1ccc(CC(=O)O/N=C(\N)c2ccccc2)cc1OC	INS-1E GSIS act 51
COc1ccc2c3c([nH]c2c1)[C@@H](CO)N(C(=O)Nc1cccc(F)c1)CC31CN(CC2CCOCC2)C1	none (no result: PGC1a acetyl inh, RAD54 inh)
N#Cc1ccc2[nH]cc(C3c4cc(F)ccc4C=C(c4ccsc4)N3c3ccc(C#CCCO)cc3)c2c1 (stereo not drawn)	none (no result: PGC1a acetyl inh, RAD54 inh)
COc1ccccc1NC(=O)CSc1n[nH]c(Cc2ccccc2)n1	INS-1E GSIS act 43.4
COc1ccc(/C=N/Nc2cc(C)nc3ccc(Br)cc23)cc1	RAD54 inh 119 (no result: PGC1a acetyl inh)
C[C@@]12C(=O)OC(=O)[C@]1(C)C1CCC2O1	PGC1a acetyl inh 47
Cc1ccc(C(C(=O)NC2CCCCC2)N(CCCN2CCOCC2)C(=O)c2snc(C(N)=O)c2N)cc1 (stereo not drawn)	none (no result: PGC1a acetyl inh)
CCc1nc(N2[C@H](CO)[C@H](c3ccccc3-c3ccc(F)cc3)[C@@H]2C#N)sc1C	RAD52 inh 60 (no result: PGC1a acetyl inh, RAD54 inh)
Cc1ncc(CO)c(/C=N/NC(=O)c2ccccc2Br)c1O	ERAP1 inh 54 (no result: PGC1a acetyl inh, RAD54 inh)
Cc1ccc(NC(=O)c2ccc(Br)o2)cc1S(=O)(=O)N(C)C	none (no result: RAD54 inh)
C[C@@H]1CN([C@@H](C)CO)C(=O)c2cccc(NC(=O)Nc3ccc4c(c3)OCO4)c2O[C@H]1CN(C)CC1CCCCC1	none
C=C1C(=O)[C@]23C[C@H]1CCC2[C@@]1(C)C(C[C@@H]3O)[C@](C)(C(=O)O)C[C@H](O)[C@@H]1O (stereo partly drawn)	none
C[C@H](CO)N1C[C@H](C)[C@@H](CN(C)Cc2ccc(-c3ccccc3)cc2)Oc2ccc(NS(=O)(=O)c3ccc(Cl)cc3)cc2CC1=O	none (no result: MLL AF4-AF9 inh, RAD52 inh, ERAP1 inh, RAD54 inh)
C[C@@H]1CN([C@@H](C)CO)C(=O)c2cccc(NC(=O)Nc3ccc4c(c3)OCO4)c2O[C@@H]1CN(C)CC1CC1	MLL AF4-AF9 inh 25.4 (no result: RAD54 inh)
C[n+]1c(-c2ccccc2)cc2c(=Cc3ccccc3)c3ccccc3n21	MLL AF4-AF9 inh 28 (no result: PGC1a acetyl inh, RAD54 inh)
C[C@@H]1CN([C@@H](C)CO)C(=O)c2cc(NC(=O)C3CCCCC3)ccc2O[C@@H](C)CCCCO[C@@H]1CN(C)C(=O)Nc1cccc2ccccc12	none
Nc1nc2ccc(Cl)cc2cc1C(=O)NCCc1ccc(Cl)cc1Cl	INS-1E GSIS act 62 (no result: MLL AF4-AF9 inh, PGC1a acetyl inh, RAD54 inh)
O=[N+]([O-])c1ccccc1/C=C/c1ccncc1	none (no result: INS-1E GSIS act)
CN1C(=O)c2cc(NC(=O)c3cccc(C(F)(F)F)c3)ccc2OC[C@H]2O[C@@H](CC(=O)O)CC[C@H]21	none (no result: PGC1a acetyl inh)
COc1ccc(C(=O)Oc2ccc(/C=N/NC(=O)Cc3ccc([N+](=O)[O-])cc3)cc2)cc1	INS-1E GSIS act 46 (no result: MLL AF4-AF9 inh, RAD52 inh, PGC1a acetyl inh, ERAP1 inh, RAD54 inh)
C[C@@H]1CN([C@@H](C)CO)C(=O)c2cc(C#CC(C)(C)O)cnc2O[C@@H]1CN(C)C(=O)C1CCC1	none
CCn1c(SCc2cc(=O)[nH]c3ccccc23)nc2c1c(=O)n(C)c(=O)n2C	INS-1E GSIS act 49 (no result: MLL AF4-AF9 inh, RAD52 inh, PGC1a acetyl inh, ERAP1 inh, RAD54 inh)
CC(=O)OCCCCCCCCCCC[N+]1(C)CCCCC1	ERAP1 inh 88 (no result: PGC1a acetyl inh, RAD54 inh)
CC(C)NC(=O)N(C)C[C@H]1OCCCC[C@H](C)Oc2ccc(NS(=O)(=O)c3ccc(Cl)cc3)cc2C(=O)N([C@@H](C)CO)C[C@@H]1C	none
CCn1c(CNC(=O)c2cccs2)n[nH]c1=S	MLL AF4-AF9 inh 25
Cc1ccc(NC(=O)[C@@H](Cc2ccccc2)NC(=O)[C@H]2O[C@@H](n3ccc(=O)[nH]c3=O)[C@H](O)[C@@H]2O)cc1C	INS-1E GSIS act 51 (no result: MLL AF4-AF9 inh, PGC1a acetyl inh, RAD54 inh)
COc1ccc(NC(=O)N(C)C[C@H]2Oc3ccc(NS(=O)(=O)c4c(C)noc4C)cc3C(=O)N([C@@H](C)CO)C[C@@H]2C)cc1	none
CCc1nnc(N/N=C/c2ccccc2Cl)n1N	PGC1a acetyl inh 72 (no result: MLL AF4-AF9 inh, RAD52 inh, ERAP1 inh, INS-1E GSIS act)

Screening results: PubChem BioAssay, Broad Institute
